Among all 96,000 compounds or so, about 19,000 (20%) were called active. These entries were drawn from the full list. Unmarked numbers belong to inactive results.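 Rule for the calls: active = blocking of liver enzyme CYP2C9 beyond about 50% at 5 µM (limit read from the data); inactive = the rest.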

The assay deals with Cytochrome P450 2C9 (Homo sapiens) (UniProt P11712). Kind of assay: blockers of cytochrome P450 2C9 activity – biochemical, luminescence, ADME assay, primary screen (AID 777). As to conditions: CYP2C9 Supersomes, luciferin-H conversion, at 5 µM, active compounds read high.
Chain of Cytochrome P450 2C9 (Homo sapiens) (P11712 whole entry, looked up): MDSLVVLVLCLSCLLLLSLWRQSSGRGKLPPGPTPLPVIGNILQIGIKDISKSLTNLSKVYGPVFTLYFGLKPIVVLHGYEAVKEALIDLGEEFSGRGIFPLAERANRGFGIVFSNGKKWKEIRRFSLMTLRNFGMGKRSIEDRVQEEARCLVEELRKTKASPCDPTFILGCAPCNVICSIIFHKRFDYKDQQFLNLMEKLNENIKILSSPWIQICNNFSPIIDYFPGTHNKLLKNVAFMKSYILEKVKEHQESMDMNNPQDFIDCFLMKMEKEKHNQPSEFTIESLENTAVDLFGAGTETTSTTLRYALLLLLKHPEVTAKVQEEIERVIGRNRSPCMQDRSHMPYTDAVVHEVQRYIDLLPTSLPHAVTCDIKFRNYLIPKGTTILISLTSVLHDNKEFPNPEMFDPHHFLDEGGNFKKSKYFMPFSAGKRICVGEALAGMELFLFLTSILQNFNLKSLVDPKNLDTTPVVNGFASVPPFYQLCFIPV
Turning to `CCC(=O)N1CCN=C1SCc1ccc(F)cc1`, the inhibition was 11%.
For `Cc1ccc2c(c1)c1ncnc(N3CCc4ccccc4C3)c1n2C`, the inhibition was 73% (active).
As for `CCC(C)NC(=O)c1cc(Cl)ccc1OC` (stereo not drawn), the inhibition was -166%.
Under `CCC1(C)Cc2c(sc3[nH]c(=S)n(Cc4ccccc4)c(=O)c23)CO1` (stereo not drawn) stands 34.5%; under `CN(C)S(=O)(=O)c1ccc(Oc2ccc(S(=O)(=O)N(C)C)cc2)cc1`, 13.3%; under `CSC1=NCCN1C(=O)c1ccc(S(=O)(=O)N2CCOCC2)cc1`, 0.8%.
Regarding `CCOC(=O)c1nnn(-c2nc(OC)nc(N(C)C)n2)c1-c1ccccc1`, the inhibition is 6.1%.
As to `CCCc1nnc(NC(=O)CN2C(=O)c3ccccc3S2(=O)=O)s1`, the inhibition is 9.5%.
Take `CCOc1ccc(-c2nnn(CC(=O)N3CCN(c4ccc(F)cc4)CC3)n2)cc1OCC`: the inhibition is -6.1%.
For `CCn1nc(NC(=O)c2ccco2)c2cc3ccc(C)cc3nc21` the value was 19.8%.
For `O=C1c2ccccc2-c2ncnc3c(N4CCOCC4)cc(N4CCOCC4)c1c23`, the inhibition was 51.5% (active).
Under `N#Cc1c(C(F)(F)F)cc(-c2ccccc2)nc1SCC(=O)N1CCOCC1` stands -15.6%; under `O=C(O)C1CC(=O)N(Cc2cccnc2)C1` (stereo not drawn), -22%.
As to `CCSC1=C(C#N)C(=O)n2c1cc1c2CCCC1`, the inhibition is -14.3%.
As to `CCOC(=O)c1[nH]c2ccc(OC)cc2c1NC(=O)N1CCOCC1`, the inhibition is -9.2%.
`CC1(C)CC(=O)C2=C(C1)N=C1SCCC(=O)N1C2c1ccc(C(F)(F)F)cc1` (stereo not drawn): the inhibition is -19.2%.
For the molecule `CCc1c(-c2ccccc2)nc(N)c(C#N)c1-c1cccs1`, the inhibition was 21.7%.
On to `CCOC(=O)c1cccc(NC(=O)CCc2c(C)nc3ncnn3c2C)c1`, for which the inhibition is 15.2%.
As for `Cc1nc2ccccc2c2oc(C(=O)NCC3CCCO3)cc12` (stereo not drawn), the inhibition was 0.9%.
Turning to `Nc1nnc(C2CCCC2)s1`, the inhibition was 7.5%.
As for `CN(CCc1ccccn1)S(=O)(=O)c1ccc2c3c(cccc13)C(=O)N2`, the inhibition is 70.5% (active).
In the case of `Cc1ccc(CNC(=O)CCNC(=O)Cn2ccc3ccccc3c2=O)cc1`, the inhibition was -18.8%.
Under `CC(=O)c1cccc(NC(=O)C2CCCN2S(=O)(=O)c2cccc3nsnc23)c1` (stereo not drawn) stands 92.8% (active); under `COc1ccc(N2C(=O)CC(N3CCC(C(N)=O)CC3)C2=O)cc1` (stereo not drawn), -20.9%.
Under `COCCn1c(CN2CCC(Cc3ccccc3)CC2)nc2c1c(=O)n(C)c(=O)n2C` stands 54.2% (active); under `O=C(C1CCN(S(=O)(=O)c2cccs2)CC1)N1CCCCCC1`, 34.9%; under `O=C(O)CSCc1nc2ccccc2s1`, -9.7%.
Under `CC(=O)Nc1nc(C)c(Cc2ccccc2)c(=O)[nH]1` stands -0.9%; under `Cc1ccc(S(=O)(=O)Nc2ccccc2CNc2c(C)n(C)n(-c3ccccc3)c2=O)cc1`, 83.9% (active).
`Cc1ccc(-c2ccnc3nc(Sc4ncc(C(F)(F)F)cc4Cl)nn23)cc1`: the inhibition was 9.8%.
In the case of `N#C/C(=C1\CCCN1)c1nc(-c2ccccc2)cs1`, the inhibition was 40.4%.
Regarding `COc1cc(/C=N\NC(=O)C2C(=O)NCC2c2ccccc2)cc(OC)c1O` (stereo not drawn), the inhibition was -9.3%.
In the case of `O=C(O)Cc1ccc(NC(=O)c2cccs2)cc1`, the inhibition is -6.9%.
Turning to `Cc1onc(-c2ccccc2Cl)c1C(=O)OCC(=O)c1ccccc1`, the inhibition is 65.8% (active).
For `CC/C(C)=N/Nc1nc2sc3c(c2c(=O)[nH]1)CC(C)(C)OC3` the value was 30.9%; for `CC12C(=O)N(n3cnnc3)C(=O)C1C1C=CC2C1` (stereo not drawn), 1.9%; for `CC(C)(C)c1ccc(NC(=O)NCc2ccco2)cc1`, -17.8%.
Regarding `CCc1nc(C)ccc1OCC(=O)N(CC)CC`, the inhibition was -6.3%.
In the case of `COc1ccc(N2C(=O)C3CCCN3C2c2cc(OC)c(OC)cc2OC)cc1` (stereo not drawn), the inhibition is -1.9%.
As for `CCCNC(=O)N1CCN(C(=O)NCCC)CC1`, the inhibition is 2.7%.
In the case of `Cc1ccc(Cc2nc(-c3cccc(C)c3)no2)cc1`, the inhibition is -9.2%.
Under `O=C(Cc1c(O)c2ccccc2[nH]c1=O)NCc1ccccc1` stands 9.8%.
For the molecule `O=C(C(NS(=O)(=O)c1cccc2nsnc12)c1ccccc1)N1CCN(c2ccccn2)CC1` (stereo not drawn), the inhibition is 78.6% (active).
As for `CCCOc1ccc(-c2nc(N)n[nH]2)cc1`, the inhibition is 3.7%.
In the case of `Cc1cc(S(=O)(=O)NC2CCCCC2)ccc1OCC(=O)NCc1cccnc1`, the inhibition was 81.1% (active).
As to `O=C(Cn1cnc2c(cnn2-c2ccccc2)c1=O)NCc1ccccc1`, the inhibition was -7.3%.
For the molecule `O=C(Nc1cccc2ncccc12)c1ccc(-c2ccc(Cl)cc2Cl)o1`, the inhibition was 5.6%.
For the molecule `Cc1ccc(Oc2nc3ccccc3n3c(C)nnc23)cc1`, the inhibition is 13.5%.
For `Cc1[nH]nc(-c2ccc(OCc3cnn(-c4ccccc4)c3)cc2O)c1Oc1ccc(Cl)cc1` the value was 66.2% (active); for `CCCC(=O)N1CCc2[nH]c3ccccc3c2C1`, 8.3%; for `O=C1CC(Sc2ncn[nH]2)C(=O)N1c1ccccc1` (stereo not drawn), -21.9%.
Turning to `CC(=O)Oc1ccc(C(C)=O)c2c1OCCO2`, the inhibition is -9.3%.
In the case of `CN(NC(=O)c1ccccc1)c1nc2ccccc2nc1C(F)(F)F`, the inhibition was 15.5%.
As to `CSCc1cc(N2CCOCC2)nc(SCc2ccc(Cl)cc2Cl)n1`, the inhibition is 57.5% (active).
Take `COC(=O)c1nc(NC(=O)c2ccc(Cl)cc2)n[nH]1`: the inhibition is 7.9%.
For `O=C(CCS(=O)(=O)c1cccc2nsnc12)N1CCN(c2ccccc2F)CC1`, the inhibition was -136%.
Under `Cc1ccc(-n2nc3c(c2NC(=O)CCC2CCCCC2)CS(=O)C3)cc1` (stereo not drawn) stands 12%; under `Cc1cc(NC(=O)CS(=O)(=O)c2cn(C)c3ccccc23)no1`, -20.5%; under `CCCCN(C)C(=O)c1ccc2c(c1)N(CC)C(=O)c1ccccc1S2(=O)=O`, 72.4% (active).
`CCOC(=O)c1oc2ccccc2c1NC(=O)c1cccs1`: the inhibition is 20.2%.
Turning to `CCCCn1c(SCc2ncc(-c3ccccc3)o2)nc2cc(S(N)(=O)=O)ccc21`, the inhibition is 54.5% (active).
Take `O=C(Nc1cc(=O)[nH]c2ncnn12)c1ccccc1Cl`: the inhibition is 5.6%.
For `O=C(Nc1nnc(CCc2ccccc2)s1)C1CCCO1` (stereo not drawn) the value was 16.3%.

A word on the inhibition: it is the change of the read-out against control, counted positive when it falls.
